The values that follow come from PubChem BioAssay (NCI).

Test systems include HCT-15 colon; PC-3 prostate; SK-MEL-5 melanoma; UACC-62 melanoma; LOX IMVI melanoma; SK-MEL-28 melanoma; EKVX NSCLC; SN12C renal; UO-31 renal; ACHN renal; CAKI-1 renal; A498 renal; CCRF-CEM leukemia; MOLT-4 leukemia; HT29 colon; SNB-75 CNS; SNB-19 CNS; U251 CNS; TK-10 renal; SK-MEL-2 melanoma.
What all share (test): NCI-60 one-dose screen, 48 h (100 = growth as untreated, 0 = no growth, -100 = all killed)
Details in all cases: 10 µM unless noted

Several values for one entry are separate records, joined by “and”; a condition that tells them apart may be missing. Equal values may be shown once. This is part of a sample that, as a whole, favours compounds with a hit. Of some 83,000 tested, about 20% had one in any assay.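 Values shown are percent growth following 48 h exposure of cells in 96-well plates to a single concentration of compound; below 10 was considered active.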 Activity calls are given as the source filed them.

For the molecule `COC(=O)/C=C1/CCC2C3CCC4=CC(=O)C(Br)CC4(C)C3C(=O)CC12C` (stereo not given), the growth with HCT-15 colon is 66.6% (inactive); with PC-3 prostate, 53.5% (inactive); in the assay on SK-MEL-5 melanoma, 57.4% (inactive); in the assay on UACC-62 melanoma, 73.5% (inactive); with LOX IMVI melanoma, 38.2% (inactive); with SK-MEL-28 melanoma it was 94.5% (inactive). The growth was 98% (inactive) with EKVX NSCLC; 82.9% (inactive) in the assay on SN12C renal; 81.1% (inactive) in the assay with UO-31 renal; 72.5% (inactive) in the assay with ACHN renal; 73.9% (inactive) with CAKI-1 renal; 117% (inactive) with A498 renal. Besides, the growth is 5.9% (active) with CCRF-CEM leukemia and 52.3% (inactive) in the assay on MOLT-4 leukemia.

As for `COCCOC1=C(Cl)C(=O)c2ccccc2C1=O`, the growth with HT29 colon is 99% (inactive); in the assay with SNB-75 CNS it was 8.63% (active); in the assay with SNB-19 CNS, 88.4% (inactive); in the assay on U251 CNS it was 8.18% (active); in the assay on PC-3 prostate, 18.7% (inactive); with SK-MEL-5 melanoma, -7.27% (active). Besides, the growth in the assay with LOX IMVI melanoma is 22.1% (inactive); in the assay on SK-MEL-28 melanoma, 13.7% (inactive); with EKVX NSCLC, 38.9% (inactive); in the assay with SN12C renal it was 33.4% (inactive); with UO-31 renal, -20.2% (active); in the assay on TK-10 renal it was 97.9% (inactive). Further, the growth is 23.7% (inactive) with ACHN renal, 67.6% (inactive) in the assay on A498 renal and 21.7% (inactive) in the assay with MOLT-4 leukemia.

As for `Oc1ccccc1/C=N/Nc1nc2ccccc2s1`, the growth was 105% (inactive) in the assay with HT29 colon; 45.6% (inactive) in the assay with SNB-75 CNS; 51.4% (inactive) with SNB-19 CNS; 45.3% (inactive) with U251 CNS; 34.6% (inactive) in the assay with PC-3 prostate; 48.8% (inactive) with SK-MEL-5 melanoma. The growth in the assay on LOX IMVI melanoma was 37.2% (inactive); in the assay on SK-MEL-28 melanoma it was 83.3% (inactive); with EKVX NSCLC it was 61.9% (inactive); in the assay on SN12C renal, 48.8% (inactive); with UO-31 renal, 19.7% (inactive); in the assay with TK-10 renal it was 95.1% (inactive). Further, the growth in the assay on ACHN renal was 43.1% (inactive); in the assay with CAKI-1 renal it was 7.12% (active); with A498 renal it was 78.3% (inactive); in the assay with MOLT-4 leukemia, 41.2% (inactive).

Take `CC(C)=CCC/C(C)=C/CC/C(C)=C/CC/C(C)=C/C=C/C=C(\C)CC/C=C(\C)CC/C=C(\C)CCC=C(C)C`: in the assay with UACC-62 melanoma, the growth was 75.8% [100 µM] (inactive) and 45% [100 µM] (inactive).

With `CCC1CC(C)C(O)/C=C/C=C/CC(C)OC(=O)CC(O)C(OC)C1OC1OC(C)CC(O)(C(C)=O)C1O` (stereo not given), the growth in the assay on UACC-62 melanoma is 67.6% [100 µM] (inactive) and 33.4% [100 µM] (inactive).

As to `C=C1C(=O)OC2/C=C(/C)C3(O)OC(C)(CC(OC(=O)C(C)C)C12)CC3OC(C)=O` (stereo not given), in the assay with UACC-62 melanoma, the growth was -93% [100 µM] (active).

For `C=CCCCCCCCCC(=O)[O-].C=CCCCCCCCCC(=O)[O-].[Zn+2]`, the growth in the assay on SNB-19 CNS was 100% (inactive); in the assay on UO-31 renal it was 80.7% (inactive).

With `CC12CCC3c4cc(Br)c(O)c(Br)c4CCC3C1CCC2O` (stereo not given), the growth in the assay on UACC-62 melanoma is 7.01% [100 µM] (active) and -44.7% [100 µM] (active); with TK-10 renal, 12.2% [100 µM] (inactive) and -95.7% [100 µM] (active).

For the molecule `CCCCCCCCCCCCCC1=C(O)C(=O)C(CC2=C(O)C(=O)C(CCCCCCCCCCCCC)=C(O)C2=O)=C(O)C1=O`, the growth with UACC-62 melanoma was 9.52% [100 µM] (active) and -61.7% [100 µM] (active).

`C1CCC([PH+](C2CCCCC2)C2CCCCC2[PH+](C2CCCCC2)C2CCCCC2)CC1.[Au].[CH-]1CCCCC1CC1CCCC[N-]1` (stereo not given): the growth with SNB-75 CNS was 19.8% (inactive).

Turning to `CC(C)(C)[Si](C)(C)OC1[C@@H](CNC(=O)NC(=O)CCl)O[C@@H](n2cnc3c(N)ncnc32)[C@H]1O[Si](C)(C)C(C)(C)C` (stereo not given in full), the growth in the assay with HT29 colon is -74.7% (active); in the assay on SNB-75 CNS it was 50% (inactive); with PC-3 prostate, -83% (active); with SK-MEL-5 melanoma, 90.6% (inactive); in the assay with UACC-62 melanoma it was -75% (active); in the assay on LOX IMVI melanoma, -91.3% (active). The growth is -14.4% (active) in the assay with SK-MEL-28 melanoma; -96.8% (active) in the assay on UO-31 renal; -95.8% (active) in the assay with ACHN renal; -64.8% (active) in the assay with CAKI-1 renal; -12.9% (active) in the assay on A498 renal; -46.5% (active) in the assay on CCRF-CEM leukemia. In addition, the growth in the assay on MOLT-4 leukemia is -53.5% (active).

Take `CCCC(=O)Oc1c2ccsc2c(OC(=O)CCC)c2ccsc12`: in the assay with UACC-62 melanoma, the growth is -75.3% [100 µM] (active) and -100% [100 µM] (active).

Regarding `CCOC(=O)c1nc2cc(C(F)(F)F)ccc2nc1Nc1ccc(F)cc1`, the growth is 33.3% [100 µM] (inactive) and -17.1% [100 µM] (active) in the assay on UACC-62 melanoma; 42.7% [100 µM] (inactive) and 3.59% [100 µM] (active) in the assay on TK-10 renal.

Regarding `Cc1nc2cc(Nc3nc(Cl)nc(Nc4ccc(F)cc4)n3)ccc2n1Cc1ccccc1`, the growth with HT29 colon is 94.5% (inactive); in the assay on SNB-19 CNS, 92.4% (inactive); in the assay with SK-MEL-5 melanoma it was 92.4% (inactive); in the assay on UACC-62 melanoma, 82.4% (inactive); in the assay on LOX IMVI melanoma, 43.3% (inactive); with SK-MEL-28 melanoma, 106% (inactive). Also, the growth was 111% (inactive) in the assay on SK-MEL-2 melanoma; 77.9% (inactive) in the assay on SN12C renal; 80.7% (inactive) in the assay on UO-31 renal; 58.5% (inactive) with TK-10 renal; 36.2% (inactive) in the assay with ACHN renal; 87.7% (inactive) in the assay on CAKI-1 renal. For the same molecule, the results for the growth in the assay with A498 renal, in the assay with CCRF-CEM leukemia and with MOLT-4 leukemia were 69.3% (inactive), 78.5% (inactive) and 90.6% (inactive), respectively.

Turning to `O=C(O)c1cnccc1-c1cc(=O)[nH]n1-c1ccccc1`, the growth in the assay with UACC-62 melanoma was 17.3% [100 µM] (inactive) and 7.35% [100 µM] (active).

In the case of `N#CC1C(=O)N(c2ccccc2)NC12OC(=O)c1ccncc12` (stereo not given), the growth with UACC-62 melanoma is 69.2% [20 µM] (inactive) and 17.2% [20 µM] (inactive); in the assay on TK-10 renal, 88.7% [20 µM] (inactive) and 4.38% [20 µM] (active).

Take `CCOC(=O)CCCOc1cc(-c2ccccc2F)nc2cc3c(cc12)OCO3`: the growth in the assay on UACC-62 melanoma is 31.5% [100 µM] (inactive) and -31.4% [100 µM] (active); in the assay on TK-10 renal it was 58.8% [100 µM] (inactive) and 0% [100 µM] (active).

With `COc1cc2c(cc1O)Cc1c-2[n+](C)cc2cc(OC)c(OC)cc12`, the growth was 12.4% [100 µM] (inactive) and -100% [100 µM] (active) with UACC-62 melanoma; 89.2% [100 µM] (inactive) and 4.86% [100 µM] (active) in the assay on TK-10 renal.

Consider `CCCCOC(=O)C1CN2C(=NC1(C(F)(F)F)C(F)(F)F)Sc1ccccc12` (stereo not given), for which the growth in the assay with UACC-62 melanoma was 4.45% [100 µM] (active) and 54.9% [100 µM] (inactive); in the assay on TK-10 renal, 33.3% [100 µM] (inactive) and 71.4% [100 µM] (inactive).

Take `C=C1CC(O)C2C(=C)C(=O)OC2C2C(C)C(=O)CC12` (stereo not given): the growth with UACC-62 melanoma is -89.7% [100 µM] (active) and -97.7% [100 µM] (active).

With `O=C1NC(=S)NC1C(Cc1ccccc1)c1ccco1` (stereo not given), the growth with UACC-62 melanoma is 36.5% [100 µM] (inactive) and 57.6% [100 µM] (inactive).

Turning to `Cc1ccc(C(=O)O[C@H](C(=O)O)[C@H](OC(=O)c2ccc(C)cc2)C(=O)O)cc1`, the growth with SNB-19 CNS was 102% (inactive); with UO-31 renal, 85.1% (inactive).

For `COc1ccc(-c2c(-c3cc4c(c(OC)c3OC)OCO4)noc2N)cc1`, the growth was 22.8% (inactive) in the assay with SNB-75 CNS; 40.6% (inactive) in the assay with SNB-19 CNS; 32.4% (inactive) in the assay on U251 CNS; 12.2% (inactive) in the assay on PC-3 prostate; 16.5% (inactive) in the assay with SK-MEL-5 melanoma; 37.5% (inactive) in the assay on UACC-62 melanoma. Besides, the growth in the assay on LOX IMVI melanoma was 43.7% (inactive); in the assay on SK-MEL-28 melanoma, 49.7% (inactive); in the assay with SK-MEL-2 melanoma, 63% (inactive); in the assay with EKVX NSCLC, 40.5% (inactive); with SN12C renal it was 44.4% (inactive); with UO-31 renal, 57.4% (inactive). Moreover, the growth with TK-10 renal is 66.3% (inactive); in the assay on CAKI-1 renal, 37.6% (inactive); in the assay on A498 renal, 35.8% (inactive); in the assay with CCRF-CEM leukemia it was 11.7% (inactive); with MOLT-4 leukemia, 36.6% (inactive).
